Hit rate of the full screen: of about 330,000 compounds, about 4,900 (1.5%) were called active. The list comes from a sample in which actives are over-represented; it also holds similar structures and randomly drawn compounds. Unmarked numbers belong to inactive results.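 Rule for the calls: active = inhibition above the mean inhibition across the screen plus 3 SD (cut at about 25% in these data); inactive = the rest.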
Each compound was assayed against Platelet-activating factor acetylhydrolase (Homo sapiens) (UniProt Q13093) (assay: inhibition of plasma PAF acetylhydrolase – biochemical, fluorescence polarization, human, primary screen (AID 463082;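 note: inhibitors block binding of the rhodamine activity-based probe so polarization drops; 0% = enzyme with DMSO and 100% = wells lacking pPAFAH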)). Conditions: recombinant pPAFAH, FP-rhodamine probe fluorescence polarization; at 3.39 µM; active compounds read high.
Sequence of Platelet-activating factor acetylhydrolase (Homo sapiens) (Q13093 whole entry, looked up): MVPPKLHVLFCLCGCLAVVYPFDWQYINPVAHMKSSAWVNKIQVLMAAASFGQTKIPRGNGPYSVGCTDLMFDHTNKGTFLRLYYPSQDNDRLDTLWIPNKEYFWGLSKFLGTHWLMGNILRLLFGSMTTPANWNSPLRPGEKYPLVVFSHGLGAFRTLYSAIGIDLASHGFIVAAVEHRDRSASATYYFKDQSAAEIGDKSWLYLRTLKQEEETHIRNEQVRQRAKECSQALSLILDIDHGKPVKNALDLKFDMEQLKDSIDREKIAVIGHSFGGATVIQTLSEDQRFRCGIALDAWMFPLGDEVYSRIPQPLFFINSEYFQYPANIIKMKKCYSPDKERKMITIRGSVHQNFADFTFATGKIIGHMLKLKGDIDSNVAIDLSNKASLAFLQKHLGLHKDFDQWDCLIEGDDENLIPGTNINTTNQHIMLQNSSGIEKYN
With `COc1ccccc1NC(=O)N1C[C@@H]2C[C@@H](C1)c1cccc(=O)n1C2` the inhibition was 5.55%. `CN1CCN(Cc2ccc(OC(F)(F)F)cc2)CC1` was tested, and the inhibition was -4.99%. For `COc1cccc(N2C(=O)NC(=O)/C(=C\c3cn(C)c4ccccc34)C2=O)c1`, the inhibition was 0.95%. `Cc1ccccc1NC(=O)COC(=O)c1cc(C)n(C2CC2)c1C` showed an inhibition of 3.84%. `CCOC(=O)C1CN(C)CCC1=O` (stereo not given) showed an inhibition of 4.48%. Work on `Cc1ccccc1N1C(=O)NC(=O)/C(=C\c2cc(C)n(C)c2C)C1=O` yielded an inhibition of -0.82%. Compound `CC(C)(C)c1ccc(CN2C(=O)CN=C(c3ccccc3)c3ccccc32)cc1` has an inhibition of -2.71%. `Cn1cc(C(=O)OCC(=O)N2CCCC2)c2ccccc21` was tested, and the inhibition was -2.21%. Compound `CSc1nc2ccc(C)cc2c(=O)n1-c1cccnc1` has an inhibition of -1.83%. `CN(C)c1ccc(/C=C2\CC3C4CC=C5CC(O)CCC5(C)C4CCC3(C)C2=O)cc1` (stereo not given) was tested, and the inhibition was 3.94%. In the case of `O=C1CC(=O)N(Cc2ccccc2)C(=O)N1CCCCCCN1C(=O)CC(=O)N(Cc2ccccc2)C1=O`, the inhibition is reported as 41.3% (active). With `COC(=O)C1=C(c2cc3ccccc3s2)C[C@@H]2CC[C@H]1N2C(=O)NC(C)C` the inhibition was 4.37%. `O=C1NC(=O)N(c2ccccc2)C(=O)/C1=C/c1ccc([N+](=O)[O-])s1` was tested, and the inhibition was 58% (active). In the case of `O=c1[nH]c(CN2CC=C(c3ccccc3)CC2)nc2scc(-c3cccs3)c12`, the inhibition is reported as 8.85%. In the case of `O=C(COC(=O)Cc1ccccc1)Nc1ccc(F)cc1`, the inhibition is reported as 23.1%. In the case of `COc1ccc(N2C(=O)/C(=C/c3ccco3)C(=O)NC2=S)cc1`, the inhibition is reported as 39.7% (active). `COc1ccc(CN2C(=O)NC(=O)/C(=C\c3ccc(OC)c(OC)c3OC)C2=O)cc1` was tested, and the inhibition was 2.22%. For `COC(=O)C1=C(c2ccc(C(C)=O)cc2)C[C@@H]2CC[C@H]1N2C(=O)NCCNC(C)=O`, the inhibition was 3.68%. With `NCCc1ccc(S(=O)(=O)F)cc1` the inhibition was 59.5% (active). `Cc1nn(-c2ccccc2)c(C)c1NC(=O)COC(=O)Cc1ccccc1` was tested, and the inhibition was 46.5% (active). With `C=Cn1ccnc1P(=S)(c1cc(N(CC)CC)ns1)c1nccn1C=C` the inhibition was -4.36%. `O=[N+]([O-])c1ccc(C2C3C(c4ccccc4)=NC4(CCCCC4)N32)cc1` (stereo not given) showed an inhibition of 6.5%. With `O=C(CN1CCCC1=O)NCCc1ccccc1` the inhibition was 6.04%. Compound `C/C(=N/O)c1ccc2ccc3ccccc3c2c1` has an inhibition of 1.83%. `COc1cccc(C(=O)N2C[C@H]3C[C@@H](C2)c2cccc(=O)n2C3)c1` showed an inhibition of 3.04%.
